Bioassay records: PubChem, several laboratories
Rows were chosen to be rich in hits. Some 6.6% of all compounds tested hit in one or more screens of this group.
GDH-TPI inh: GDH-TPI coupling enzyme inhibitors, primary screen, artefact control for M. tuberculosis FBA inhibitor project, biochemical, absorbance, full deck | GDH-TPI coupled enzyme counterscreen, NADH absorbance | inhibition, % at 4.8 µM | hit rate 1.2% among 360,000 | AID 588335, 2011; in the data active = inhibition above about 30%;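 note: 0% = DMSO wells and 100% = wells lacking the enzyme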
Autofluor counter: flagged as autofluorescent in microsphere protease counterscreen; hit rate 3.1% among 360,000; compound autofluorescence counterscreen, microsphere flow cytometry; active compounds read high; fluorescence intensity (concentration not given with the values); AID 624483; in the data active = fluorescence intensity above about 16000; inconclusive = no clear call, values can overlap the other calls
Mtb FBA inh: Mtb FBA enzyme inhibitors, primary screen, biochemical, fluorescence, strain H37Rv | inhibition, % at 1 µM | purified M. tuberculosis FBA, fluorescence read-out | AID 588726, 2011 | hit rate 2.3% among 360,000 | Fructose-bisphosphate aldolase (Mycobacterium tuberculosis (strain ATCC 25618 / H37Rv)), …; in the data active = inhibition above about 27%;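 note: 0% = vehicle and 100% = reference inhibitor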
Anthrax LF prot: Bacillus anthracis LF protease inhibitors, primary screen, biochemical, multiplex microsphere, MLPCN library | Lethal factor (Bacillus anthracis), P15917 | multiplex microsphere protease cleavage assay | inhibition, % at 10 µM | hit rate 0.12% among 360,000 | AID 588501, 2011; note: plate controls were buffer without enzyme for full effect and enzyme alone for no effect
Target sequence (P15917 whole entry, looked up): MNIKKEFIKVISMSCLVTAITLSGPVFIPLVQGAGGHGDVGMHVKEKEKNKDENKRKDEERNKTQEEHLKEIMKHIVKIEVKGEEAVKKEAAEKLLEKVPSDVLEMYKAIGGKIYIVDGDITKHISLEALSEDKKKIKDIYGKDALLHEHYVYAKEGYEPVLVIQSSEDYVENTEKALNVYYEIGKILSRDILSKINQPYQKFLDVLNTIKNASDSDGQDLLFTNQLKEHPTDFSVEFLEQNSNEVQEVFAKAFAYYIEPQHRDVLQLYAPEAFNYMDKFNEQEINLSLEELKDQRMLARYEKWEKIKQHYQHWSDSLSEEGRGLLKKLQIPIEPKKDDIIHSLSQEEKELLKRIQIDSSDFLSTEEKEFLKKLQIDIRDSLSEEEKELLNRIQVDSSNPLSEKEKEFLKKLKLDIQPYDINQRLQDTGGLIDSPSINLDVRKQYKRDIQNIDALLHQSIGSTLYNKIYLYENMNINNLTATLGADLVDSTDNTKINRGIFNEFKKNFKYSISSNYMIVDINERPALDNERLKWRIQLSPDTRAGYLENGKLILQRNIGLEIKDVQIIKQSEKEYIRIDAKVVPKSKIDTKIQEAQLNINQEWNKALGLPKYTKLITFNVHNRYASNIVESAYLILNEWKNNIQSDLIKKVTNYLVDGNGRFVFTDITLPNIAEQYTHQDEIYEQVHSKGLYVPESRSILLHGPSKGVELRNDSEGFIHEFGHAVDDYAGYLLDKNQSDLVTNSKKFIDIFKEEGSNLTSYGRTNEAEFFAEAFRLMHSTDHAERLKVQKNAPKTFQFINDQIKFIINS
BoNT F protease: BoNT/F light chain protease inhibitors, primary screen, biochemical, flow cytometry, MLPCN library; Botulinum neurotoxin type F light chain protease (Clostridium botulinum); Multiplex microsphere protease cleavage assay; inhibition, % at 10 µM; hit rate 0.22% among 360,000; in the data active = inhibition above about 35%, passing the limit was not always enough; inconclusive = no clear call, values can overlap the other calls; note: plate controls were buffer without enzyme for full effect and enzyme alone for no effect
BoNT-A LC inh2: BoNT/A light chain protease inhibitors, primary screen, biochemical, flow cytometry, MLPCN library; multiplex microsphere protease substrate cleavage; hit rate 0.17% among 360,000; Botulinum neurotoxin type A light chain protease (Clostridium botulinum A str. ATCC 3502); AID 588499, 2011; inhibition, % at 10 µM; note: plate controls were buffer without enzyme for full effect and enzyme alone for no effect
An asterisk follows results filed as active; ? = inconclusive; . = no result given; + = active, no number. Cut-off read from the data, not from the text of the source, unless noted: active = inhibition above about 30%; inconclusive = no clear call, values can overlap the other calls; inactive = below that.

SMILES	GDH-TPI inh	Autofluor counter	Mtb FBA inh	Anthrax LF prot	BoNT F protease	BoNT-A LC inh2
CCOc1ccccc1N1CC(C(=O)NCCc2ccc(S(N)(=O)=O)cc2)CC1=O (stereo unspecified)	-14.6	20308*	0.5	-2.0	-2.3	0.9
Cc1ccc(C(=O)N/C(=C/c2ccc(-c3cc(C(F)(F)F)ccc3Cl)o2)C(=O)NCc2cccnc2)cc1	29.7	8011	4.7	-4.8	-5.2	-0.2
CCc1n[nH]c(=S)n1/N=C/c1c(C)nn(-c2ccccc2)c1Cl	6.1	4909	-0.4	-6.3	-4.6	-1.4
CC1(C)Cc2c(cnn2-c2ccc(F)cc2)C(NC(=O)c2cnccn2)C1 (stereo unspecified)	-5.5	6658	-1.8	-2.2	-7.8	-0.1
O=C(OCC(=O)N1CCN(c2ccccc2)CC1)c1ncc(Cl)c(Cl)c1Cl	5.6	4534	5.1	3.4	5.9	3.1
COC(=O)N/N=C/c1cc(N=Nc2ccccc2)ccc1O	38.3*	3220	-5.7	-1.1	-4.7	0.7
O=C(N/N=C/c1ccc(O)cc1)c1ccc(NC(=O)c2ccccc2Br)cc1	42.5*	2437	-4.2	-6.7	1.1	0.3
Cc1cc(NS(=O)(=O)c2ccc(NC(=O)NC3CCCCC3)cc2)no1	8.4	17035*	-1.0	-7.4	-4.9	-3.6
COc1ccc(C(=O)NCC(=O)O)cc1	14.7	17003*	-0.6	-4.3	-7.6	-2.2
O=C(N/N=C/c1ccc([N+](=O)[O-])cc1)c1[nH]ncc1Br	19.6	3612	+	-16.9	-10.4	-0.2
O=C(Cn1nc(C(F)(F)F)c2c1CCC2)N1CCN(c2ccccc2)CC1	6.8	23434*	0.6	-1.6	-1.3	-2.1
Fc1ccc(Cn2ccc(-c3cnc(-c4ccccc4)s3)n2)cc1	12.2	2875	141.9*	-5.3	4.8	-0.1
CCOC(=O)N1CCN(c2c(N3CCc4ccccc43)c(=O)c2=O)CC1	51.4*	6473	0.2	-6.8	-3.4	-1.2
CCCn1c(SCC(=O)NCCc2ccc(OC)c(OC)c2)nc2c1c(=O)n(C)c(=O)n2C	0.5	18189*	0.4	-1.6	3.7	3.5
CNc1nc(Nc2ccc(C(=O)OC)cc2)c2sccc2n1	24.8	3701	3.6	6.2	6.5	0.7
COc1ccccc1NC(=O)NC(=O)c1ccccc1	-1.5	3738	-0.7	-0.5	?	4.9
COCCn1c(SCC#N)nnc1-c1ccc([N+](=O)[O-])cc1	5.3	4761	5.3	-6.3	-6.2	-1.3
O=S(=O)(NC1CCCC1)c1ccccc1Cl	-2.9	20825*	0.4	-0.5	2.6	?
Cc1cc(C)cc(NC(=O)c2ccc(CNc3c(N4CCCC4)c(=O)c3=O)cc2)c1	-3.7	4448	-0.5	3.0	-2.5	-0.3
CNc1nc(-c2ccccc2)nnc1C(F)(F)F	13.3	22123*	1.6	-1.7	0.4	?
Cc1cc(C)c2[nH]c(=O)c(CN(CC3CCCO3)S(=O)(=O)c3ccc4c(c3)OCCO4)cc2c1 (stereo unspecified)	10.6	21471*	8.2	-7.4	7.0	7.0
CN1C(=O)C2(N=c3ccccc3=N2)c2ccccc21	19.1	2637	30.1*	-4.9	-5.2	-0.3
CCCCNS(=O)(=O)c1cccc(NC(=O)[C@@H]2O[C@H](CO)[C@H](O)[C@H](O)[C@H]2O)c1	-4.9	3440	-1.1	-3.9	-0.2	-0.2
CCSC1=C(C#N)C(c2cccs2)C(C(=O)OC)=C(C)N1 (stereo unspecified)	12.7	22477*	0.4	0.3	3.8	?
CC(=O)Nc1cccc(NC(=O)CCNC(=O)c2ccc(Cl)cc2)c1	-5.5	2969	2.6	-2.6	20.9	-1.6
SMILES	GDH-TPI inh	Autofluor counter	Mtb FBA inh	Anthrax LF prot	BoNT F protease	BoNT-A LC inh2
CN1/C(=C\C=C2/SC(=S)N(CC(=O)O)C2=O)C(C)(C)c2ccccc21	10.9	2717	-16.8	-0.9	-10.0	7.4
CCOC(=O)C1=C(C)NC(SCC(N)=O)=C(C#N)C1c1cccs1 (stereo unspecified)	0.5	3001	2.1	0.7	-0.8	0.2
CNC(=S)N/N=C1\C(=O)c2cccc3cccc1c23	19.8	17615*	-0.6	6.5	-413.9	-20.5
O=C(N/N=C\c1ccc(O)c([N+](=O)[O-])c1)c1ccccc1-n1cccc1	46.5*	1951	-12.0	-1.8	-1.5	0.4
COc1cc(C)c(CN2CCN(c3ccccc3)CC2)cc1C	7.8	17583*	16.8	-2.3	-9.4	-3.5
COCCCNC(=O)CSc1nc2ccccc2c(=O)n1CCc1ccc(S(N)(=O)=O)cc1	-0.3	4141	32.0*	-1.0	4.5	1.1
Cc1cc(N2CCC(C)CC2)nc(SCC(=O)c2ccccc2)n1	-4.0	3092	0.2	0.6	5.6	0.3
COC(=O)[C@]1(Cc2ccccc2)N[C@H](c2ccc(SC3CCCCC3)c(OC)c2)[C@@H]2C(=O)N(C)C(=O)[C@@H]21	-0.4	3925	4.3	-3.4	0.4	-0.3
CCOc1ccc(S(=O)(=O)NCc2cccs2)cc1	7.4	11352	2.0	-3.1	-3.3	0.4
CCCC(=O)Nc1ccc(Cl)c(NC(=S)NC(=O)c2ccco2)c1	17.9	2630	-3.3	-0.1	-12.8	-0.9
Cc1ccc2nc(-c3ccccc3)cc(C(=O)N3CCN(S(=O)(=O)c4c(C)noc4C)CC3)c2c1	7.3	4144	1.5	-6.5	-3.2	-0.4
Cc1cc(-c2ccc(Cl)cc2)c(C#N)c(N)n1	20.8	9139	13.9	1.5	-9.5	0.3
CCN(CC)CCNC(=O)c1ccc2c(=O)n(C3CCCC3)c(=S)[nH]c2c1	-14.6	20853*	-3.8	-0.8	1.4	0.1
CCn1c(SCC(=O)N2CCCC2)nc2ccccc2c1=O	-1.9	19212*	0.0	-3.7	3.7	3.9
CCOC(=O)CNC(=O)CSc1nc2sc(C)c(C)c2c(=O)n1C	12.6	23793*	-1.5	-1.8	-4.8	-1.9
CCCN(CCC)C(=O)CSc1nc2ccccc2c(=O)n1CC1COc2ccccc2O1 (stereo unspecified)	11.0	6926	0.6	?	-1.8	-0.4
Oc1cc2ccccc2cc1-c1n[nH]c(=S)o1	17.6	3673	6.4	-1.1	0.5	-0.1
CC1CCCN(CCOCCOc2ccc(Br)cc2Cl)C1 (stereo unspecified)	0.0	2691	-1.1	0.2	6.2	0.6
CCc1ccc(OCCCC(=O)NCc2ccco2)cc1	5.5	2628	-0.7	-1.4	-4.2	-0.7
COCCN(C(=O)CC(C)(C)C)c1nnc(-c2cccnc2)s1	8.8	2496	-1.5	-12.2	-2.6	-0.6
